# Where “and” joins values, the source holds several entries; their conditions need not be identical. Identical values can stand only once. Records with an inconclusive call do not appear. Unmarked numbers belong to inactive results. Calls of active or inactive are those of the source. Calls follow the shape of the dose curve; as a rule, active = well fitted inhibition curve with a large enough effect; inconclusive = small, poorly fitted or top-dose-only effect; inactive = flat fitted curve, though single readings scatter. Non-standard residues stand in square brackets, D forms with d. Residues, ends and D or L forms follow the SMILES beside them. *: point of attachment. Nva = CCC[C@H](N)C(=O)O; Cbz = O=C(OCc1ccccc1)*
# Experiments:
# HACAT [1] = test: qHTS assay to identify novel small-molecules to repurpose for Merkel cell carcinoma treatment (AID 1296009); details: MCC and control cell lines, CellTiter-Glo viability, 72 h; at 44.8 µM (top of the series) unless noted
# How it was run: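 Cell viability, measured as CellTiter-Glo luminescence, was normalized between DMSO and no-cell wells. The cells had been exposed to 8- or 11-point compound dilutions for 72 hr at 37 degree celsius.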
# CRL-7250 = normal cell line; test: Cytotoxic Profiling of Annotated Libraries Using Quantitative High-Throughput Screening (AID 1296008); details: Five cell lines viability, CellTiter-Glo ATP luminescence, 48-72 h; max response: stronger effect = lower value; also: potency is read from the fitted curve at half-maximal effect; as to max response: % is scaled to controls: 0 for no effect and ±100 for the full control effect
# How it was run: (§1)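 Cytotoxicity was measured as CellTiter-Glo ATP luminescence, read after 10 min at room temperature. Compound treatment of the cells lasted 48 or 72 hr at 37 degrees Celsius in a qHTS format.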
# HEK293 = test: as above; details: Five cell lines viability, CellTiter-Glo ATP luminescence, 48-72 h; max response: stronger effect = lower value
# How it was run: as §1
# HaCat [2] = test: as above; details: Five cell lines viability, CellTiter-Glo ATP luminescence, 48-72 h; max response: stronger effect = lower value
# How it was run: as §1
# KB-3-1 = test: as above; details: Five cell lines viability, CellTiter-Glo ATP luminescence, 48-72 h; max response: stronger effect = lower value
# How it was run: as §1
# NIH3T3 = test: as above; details: Five cell lines viability, CellTiter-Glo ATP luminescence, 48-72 h; max response: stronger effect = lower value
# How it was run: as §1
# Also: nearly all actives have a fitted effect of over 60% in size.
structure (smiles),measurement,setting,value
CCOC(=O)[C@@H](N)Cc1ccc(-c2cc(O[C@H](c3ccc(Cl)cc3-n3ccc(C)n3)C(F)(F)F)nc(N)n2)cc1,outcome,HACAT [1],inactive
CCCCOc1ccc(C(=O)Nc2ccc(F)cc2F)cc1,outcome,HACAT [1],inactive
Nc1nc(=O)n([C@H]2C[C@H](O)[C@@H](CO)O2)cc1F,outcome,CRL-7250,inactive
same,Potency,HEK293,74.3 nM (active)
same,Potency,HaCat [2],0.0118 µM (active)
same,Potency,KB-3-1,11800 nM (active)
same,Potency,NIH3T3,8.3 nM (active)
CCOC(=O)C=C[C@H](C[C@@H]1CCNC1=O)NC(=O)[C@@H](CC(=O)[C@@H](NC(=O)c1cc(C)on1)C(C)C)Cc1ccc(F)cc1,max response,CRL-7250,-2.35%
same,max response,HEK293,-0.69%
same,max response,HaCat [2],-7.58%
same,max response,KB-3-1,4.76%
same,max response,NIH3T3,0.598%
CNC(=O)c1cccc(-c2ccc3c(N4CCOC[C@H]4C)nc(N4CCOC[C@H]4C)nc3n2)c1,Potency,CRL-7250,46.9 nM (active)
same,Potency,HEK293,105 nM (active)
same,Potency,HaCat [2],10.5 µM (active)
same,Potency,KB-3-1,118 nM (active)
same,Potency,NIH3T3,418 nM (active)
O=C(O)CCCCCC(=O)NN=C1CCCC1,max response,CRL-7250,1.92%
same,outcome,HEK293,inactive
same,max response,HaCat [2],0.832%
same,max response,KB-3-1,3.36%
same,max response,NIH3T3,3.56%
CCN1CCN(C(=O)N[C@H](C(=O)N[C@@H]2C(=O)N3C(C(=O)O)=C(CSc4nnnn4C)CS[C@@H]23)c2ccc(O)cc2)C(=O)C1=O,max response,CRL-7250,2.05%
same,outcome,HEK293,inactive
same,max response,HaCat [2],2.66%
same,outcome,KB-3-1,inactive
same,max response,NIH3T3,3.36%
CON=C(C(=O)N[C@@H]1C(=O)N2C(C(=O)O)=C(Cn3ccc(=N)n3CCO)CS[C@H]12)c1csc(N)n1,max response,CRL-7250,-8.38%
same,max response,HEK293,-24.1%
same,max response,HaCat [2],4.51%
same,outcome,KB-3-1,inactive
same,max response,NIH3T3,1.39%
CCCCCCCCCCCCc1ccc(S(=O)(=O)Nc2nncs2)cc1,outcome,CRL-7250,inactive
same,outcome,HEK293,inactive
same,max response,HaCat [2],-11%
same,outcome,KB-3-1,inactive
same,outcome,NIH3T3,inactive
O=C(O)C=Cc1ccc(Cn2ccnc2)cc1,max response,CRL-7250,3.43%
same,max response,HEK293,-2.77%
same,max response,HaCat [2],-0.523%
same,outcome,KB-3-1,inactive
same,max response,NIH3T3,-0.597%
CCC[C@@H](C=O)NC(=O)[C@H](CC(C)C)NC(=O)[C@H](CC(C)C)NC(=O)OCc1ccccc1 (Cbz-Leu-Leu-[Nva]-aldehyde),Potency,CRL-7250,4180 nM (active)
same,Potency,HEK293,3720 nM (active)
same,Potency,HaCat [2],9.35 µM (active)
same,Potency,KB-3-1,2960 nM (active)
same,Potency,NIH3T3,14800 nM (active)
c1cncc(CN2CCC(n3ncc4c(N5CCOCC5)nc(-c5ccc6[nH]ccc6c5)nc43)CC2)c1,Potency,CRL-7250,4.18 µM (active) and 7.31 µM (active)
same,Potency,HEK293,5800 nM (active)
same,Potency,HaCat [2],14.8 µM (active) and 18.4 µM (active)
same,Potency,KB-3-1,10300 nM (active)
same,Potency,NIH3T3,9.35 µM (active) and 5.17 µM (active)
COc1ccc2cc([S+]([O-])Cc3ncc(C)c(OC)c3C)nc2c1,outcome,CRL-7250,inactive
same,max response,HEK293,1.45%
same,max response,HaCat [2],3.09%
same,outcome,KB-3-1,inactive
same,max response,NIH3T3,-6.22%
CN[C@H]1[C@@H](O)[C@@H]2O[C@@H]3O[C@H](C)CC(=O)[C@]3(O)O[C@@H]2[C@@H](NC)[C@H]1O,max response,CRL-7250,4.26%
same,max response,HEK293,-3.13%
same,max response,HaCat [2],-0.114%
same,outcome,KB-3-1,inactive
same,max response,NIH3T3,4.68%
CC(C)(O)Cn1c(NC(=O)c2ccc(-c3cn[nH]c3)s2)nc2cc(CN3CCOCC3)ccc21,Potency,CRL-7250,1660 nM (active)
same,Potency,HEK293,526 nM (active)
same,Potency,HaCat [2],1.32 µM (active)
same,Potency,KB-3-1,1050 nM (active)
same,Potency,NIH3T3,2350 nM (active)
COc1cccc2c1C(=O)c1c(O)c3c(c(O)c1C2=O)C[C@@](O)(C(C)=O)C[C@H]3O[C@H]1C[C@H](N)[C@H](O)[C@H](C)O1,Potency,CRL-7250,132 nM (active)
same,Potency,HEK293,66.2 nM (active)
same,Potency,HaCat [2],0.418 µM (active)
same,Potency,KB-3-1,235 nM (active)
same,Potency,NIH3T3,209 nM (active)
N#CC(=C(O)c1ccc(Cl)cc1Cl)c1nc2cc(Cl)ccc2c(=O)[nH]1,max response,CRL-7250,-6.32%
same,max response,HEK293,1.08%
same,max response,HaCat [2],4.62%
same,max response,KB-3-1,3.32%
same,max response,NIH3T3,1.52%
CC[C@H](CC[C@@H](C)[C@H]1CC[C@H]2[C@@H]3CC=C4C[C@@H](O)CC[C@]4(C)[C@@H]3CC[C@]12C)C(C)C,max response,CRL-7250,-0.624%
same,max response,HEK293,-8.75%
same,max response,HaCat [2],4.34%
same,max response,KB-3-1,-7.92%
same,max response,NIH3T3,4.37%
CC(C)N1[N]C(=C2C=c3cc(O)ccc3=N2)c2c(N)ncnc21,Potency,CRL-7250,41.8 nM (active)
same,Potency,HEK293,469 nM (active)
same,Potency,HaCat [2],11.8 µM (active)
same,Potency,KB-3-1,1180 nM (active)
same,Potency,NIH3T3,526 nM (active)

# Source: PubChem BioAssay (NCATS)
